# Key:
# Experiment in all cases: DAPPL (digital affinity profiling via proximity ligation, sequencing); 10 mM Tris-HCl pH 7.5, 50 mM NaCl, 1 mM DTT, 4% glycerol, room temperature, 30 min; GST-TFs on glutathione beads, 16-mer random dsDNA library, 0.1% formaldehyde crosslink after washing; high values mean tight binding
# FLI1 = molecular target: T1, FLI1 (Homo sapiens, UniProt Q01543 1-452); settings: protein: recombinant; tags: N-terminal GST; dsDNA, one strand shown
# T1 sequence: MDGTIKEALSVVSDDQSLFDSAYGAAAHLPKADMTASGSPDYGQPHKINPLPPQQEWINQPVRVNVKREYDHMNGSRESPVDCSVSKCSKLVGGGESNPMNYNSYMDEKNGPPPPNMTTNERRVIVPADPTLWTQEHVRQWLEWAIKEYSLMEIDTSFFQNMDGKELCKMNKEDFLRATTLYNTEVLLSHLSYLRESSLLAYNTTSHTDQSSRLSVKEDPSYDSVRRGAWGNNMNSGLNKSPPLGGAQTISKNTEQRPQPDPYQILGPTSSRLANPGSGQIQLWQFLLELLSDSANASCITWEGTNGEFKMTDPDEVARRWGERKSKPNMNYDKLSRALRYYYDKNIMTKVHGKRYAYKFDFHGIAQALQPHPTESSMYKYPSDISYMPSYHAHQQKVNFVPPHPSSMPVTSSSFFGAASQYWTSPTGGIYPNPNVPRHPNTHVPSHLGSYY
# In short: (§1)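 Binding signal is given per hexamer as its read frequency for a factor divided by its frequency in the tag-only sample. GST-fused human transcription factors were expressed in yeast, captured on glutathione beads, barcoded with DNA and pooled with that sample, then incubated with 200 nmole of a 16-mer random double-stranded DNA library in Tris/NaCl/DTT/glycerol buffer for 30 min at room temperature. The pools were then washed, crosslinked, proximity-ligated, amplified by PCR and sequenced on an Illumina NextSeq500.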
# ELK1 = molecular target: T2, ELK1 (Homo sapiens, UniProt P19419 1-428); settings: protein: recombinant; tags: N-terminal GST; dsDNA, one strand shown
# T2 sequence: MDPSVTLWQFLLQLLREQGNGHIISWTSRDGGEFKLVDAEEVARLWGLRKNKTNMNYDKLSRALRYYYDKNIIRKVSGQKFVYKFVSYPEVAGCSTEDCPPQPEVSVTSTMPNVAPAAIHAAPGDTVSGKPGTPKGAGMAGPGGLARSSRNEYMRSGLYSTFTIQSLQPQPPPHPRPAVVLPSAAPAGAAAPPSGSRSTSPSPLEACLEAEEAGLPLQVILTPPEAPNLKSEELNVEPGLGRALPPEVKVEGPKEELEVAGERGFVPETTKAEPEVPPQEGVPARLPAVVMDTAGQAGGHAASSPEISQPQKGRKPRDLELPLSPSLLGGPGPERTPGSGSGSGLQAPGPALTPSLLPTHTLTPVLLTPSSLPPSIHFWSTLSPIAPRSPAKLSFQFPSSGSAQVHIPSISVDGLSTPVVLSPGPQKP
# In short: as §1
# GABPA = molecular target: T3, GABPA (Homo sapiens, UniProt Q06546 1-454); settings: protein: recombinant; tags: N-terminal GST; dsDNA, one strand shown
# T3 sequence: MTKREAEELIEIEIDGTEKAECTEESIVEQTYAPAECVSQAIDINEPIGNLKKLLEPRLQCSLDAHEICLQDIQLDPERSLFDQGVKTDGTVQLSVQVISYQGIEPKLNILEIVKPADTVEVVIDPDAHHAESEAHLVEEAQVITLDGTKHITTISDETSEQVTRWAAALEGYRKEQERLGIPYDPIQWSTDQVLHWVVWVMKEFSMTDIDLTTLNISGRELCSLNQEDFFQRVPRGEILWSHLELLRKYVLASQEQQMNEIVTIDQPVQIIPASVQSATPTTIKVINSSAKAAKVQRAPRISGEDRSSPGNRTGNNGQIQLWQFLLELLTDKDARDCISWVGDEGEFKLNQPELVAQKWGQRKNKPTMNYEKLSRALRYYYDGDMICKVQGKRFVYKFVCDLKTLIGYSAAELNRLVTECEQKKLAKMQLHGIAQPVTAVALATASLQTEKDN
# In short: as §1
# ERG = molecular target: T4, ERG (Homo sapiens, UniProt P11308 1-479); settings: protein: recombinant; tags: N-terminal GST; dsDNA, one strand shown
# T4 sequence: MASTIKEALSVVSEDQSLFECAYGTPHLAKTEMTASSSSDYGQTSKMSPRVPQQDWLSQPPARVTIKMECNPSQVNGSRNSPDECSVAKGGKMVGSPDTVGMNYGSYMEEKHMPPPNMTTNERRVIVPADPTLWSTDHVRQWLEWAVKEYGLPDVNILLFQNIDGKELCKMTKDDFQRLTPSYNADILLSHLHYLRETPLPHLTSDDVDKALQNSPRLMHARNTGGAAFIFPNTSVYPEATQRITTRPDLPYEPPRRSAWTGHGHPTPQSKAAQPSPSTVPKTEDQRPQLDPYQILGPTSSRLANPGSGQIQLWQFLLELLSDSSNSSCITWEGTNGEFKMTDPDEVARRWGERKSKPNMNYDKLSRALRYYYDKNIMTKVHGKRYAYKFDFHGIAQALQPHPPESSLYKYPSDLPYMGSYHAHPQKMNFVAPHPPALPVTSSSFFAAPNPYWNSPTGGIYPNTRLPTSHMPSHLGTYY
# In short: as §1
# ELF1 = ELF1 (Homo sapiens, UniProt P32519 1-619); settings: protein: recombinant; tags: N-terminal GST; dsDNA, one strand shown
# Sequence of ELF1 (P32519 whole entry): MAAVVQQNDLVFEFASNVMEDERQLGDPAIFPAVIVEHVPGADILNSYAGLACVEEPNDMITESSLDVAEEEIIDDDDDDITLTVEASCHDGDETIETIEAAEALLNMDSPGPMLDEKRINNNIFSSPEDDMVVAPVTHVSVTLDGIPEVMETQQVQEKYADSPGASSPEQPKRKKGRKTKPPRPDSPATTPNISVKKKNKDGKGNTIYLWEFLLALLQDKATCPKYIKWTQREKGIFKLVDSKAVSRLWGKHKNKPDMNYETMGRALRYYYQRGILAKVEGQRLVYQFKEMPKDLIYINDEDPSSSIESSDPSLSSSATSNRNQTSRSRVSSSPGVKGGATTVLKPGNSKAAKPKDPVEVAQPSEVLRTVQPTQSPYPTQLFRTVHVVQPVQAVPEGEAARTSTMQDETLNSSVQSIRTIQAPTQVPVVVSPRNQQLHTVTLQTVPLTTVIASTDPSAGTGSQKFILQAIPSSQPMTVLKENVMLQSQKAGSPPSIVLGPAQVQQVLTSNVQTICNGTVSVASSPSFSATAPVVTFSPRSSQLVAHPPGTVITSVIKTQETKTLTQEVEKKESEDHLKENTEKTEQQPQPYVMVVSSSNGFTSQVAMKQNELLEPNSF
# In short: as §1
# EHF = molecular target: T5, EHF (Homo sapiens, UniProt Q9NZC4 1-300); settings: protein: recombinant; tags: N-terminal GST; dsDNA, one strand shown
# T5 sequence: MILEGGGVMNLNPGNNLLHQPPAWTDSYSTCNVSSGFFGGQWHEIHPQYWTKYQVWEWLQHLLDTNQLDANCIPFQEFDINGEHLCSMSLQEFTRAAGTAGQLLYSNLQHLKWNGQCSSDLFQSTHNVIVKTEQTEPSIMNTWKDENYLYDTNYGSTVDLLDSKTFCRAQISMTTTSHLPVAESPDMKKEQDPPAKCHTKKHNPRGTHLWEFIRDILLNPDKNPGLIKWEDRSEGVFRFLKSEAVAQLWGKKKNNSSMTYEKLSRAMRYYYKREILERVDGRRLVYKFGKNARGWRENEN
# In short: as §1
# SPI1 = SPI1 (Homo sapiens, UniProt P17947 1-270); settings: protein: recombinant; tags: N-terminal GST; dsDNA, one strand shown
# In short: as §1
# SPIB = SPIB (Homo sapiens, UniProt Q01892 1-262); settings: protein: recombinant; tags: N-terminal GST; dsDNA, one strand shown
# Sequence of SPIB (Q01892 whole entry): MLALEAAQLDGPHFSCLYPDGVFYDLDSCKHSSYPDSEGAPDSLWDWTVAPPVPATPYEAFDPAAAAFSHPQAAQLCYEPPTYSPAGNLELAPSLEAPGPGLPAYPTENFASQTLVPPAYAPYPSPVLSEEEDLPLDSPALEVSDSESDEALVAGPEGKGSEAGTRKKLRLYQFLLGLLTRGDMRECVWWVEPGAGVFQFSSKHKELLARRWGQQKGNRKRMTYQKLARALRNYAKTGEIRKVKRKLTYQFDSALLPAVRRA
# In short: as §1
# ELK3 = molecular target: T6, ELK3 (Homo sapiens, UniProt P41970 1-407); settings: protein: recombinant; tags: N-terminal GST; dsDNA, one strand shown
# T6 sequence: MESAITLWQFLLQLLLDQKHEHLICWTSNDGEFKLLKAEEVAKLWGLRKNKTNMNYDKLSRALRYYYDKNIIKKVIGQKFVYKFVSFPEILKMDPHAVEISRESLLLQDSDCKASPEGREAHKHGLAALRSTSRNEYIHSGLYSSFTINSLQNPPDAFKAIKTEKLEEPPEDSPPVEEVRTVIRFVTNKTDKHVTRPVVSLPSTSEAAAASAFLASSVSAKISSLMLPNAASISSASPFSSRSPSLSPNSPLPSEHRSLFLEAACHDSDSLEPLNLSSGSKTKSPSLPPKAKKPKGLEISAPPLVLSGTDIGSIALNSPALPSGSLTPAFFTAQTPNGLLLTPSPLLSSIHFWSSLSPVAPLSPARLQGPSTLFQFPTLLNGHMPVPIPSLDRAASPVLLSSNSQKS
# In short: as §1
# FEV = molecular target: T7, FEV (Homo sapiens, UniProt Q99581 1-238); settings: protein: recombinant; tags: N-terminal GST; dsDNA, one strand shown
# T7 sequence: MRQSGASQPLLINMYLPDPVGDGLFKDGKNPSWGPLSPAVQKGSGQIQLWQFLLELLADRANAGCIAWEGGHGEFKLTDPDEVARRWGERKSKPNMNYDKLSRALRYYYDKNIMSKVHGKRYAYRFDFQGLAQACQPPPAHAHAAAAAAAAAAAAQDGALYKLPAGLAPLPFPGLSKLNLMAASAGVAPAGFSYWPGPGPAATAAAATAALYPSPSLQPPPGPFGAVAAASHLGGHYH
# In short: as §1
# ETV5 = ETV5 (Homo sapiens, UniProt P41161 1-510); settings: protein: recombinant; tags: N-terminal GST; dsDNA, one strand shown
# Sequence of ETV5 (P41161 whole entry): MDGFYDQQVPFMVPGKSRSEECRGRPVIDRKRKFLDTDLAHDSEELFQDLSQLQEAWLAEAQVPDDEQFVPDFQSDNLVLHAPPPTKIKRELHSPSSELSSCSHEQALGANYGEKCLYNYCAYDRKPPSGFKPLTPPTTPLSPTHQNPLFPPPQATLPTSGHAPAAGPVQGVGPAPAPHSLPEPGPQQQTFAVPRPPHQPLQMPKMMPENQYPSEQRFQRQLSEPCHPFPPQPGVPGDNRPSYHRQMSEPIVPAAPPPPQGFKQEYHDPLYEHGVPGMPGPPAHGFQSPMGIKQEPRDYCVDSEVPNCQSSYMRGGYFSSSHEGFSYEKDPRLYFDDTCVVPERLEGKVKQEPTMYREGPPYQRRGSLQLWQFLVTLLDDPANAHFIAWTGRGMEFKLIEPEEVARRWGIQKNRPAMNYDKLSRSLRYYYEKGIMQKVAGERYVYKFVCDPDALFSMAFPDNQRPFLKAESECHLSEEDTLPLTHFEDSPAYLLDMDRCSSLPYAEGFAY
# In short: as §1
# HSF1 = HSF1 (Homo sapiens, UniProt Q00613 1-529); settings: protein: recombinant; tags: N-terminal GST; chain copies: 3; dsDNA, one strand shown
# Sequence of HSF1 (Q00613 whole entry): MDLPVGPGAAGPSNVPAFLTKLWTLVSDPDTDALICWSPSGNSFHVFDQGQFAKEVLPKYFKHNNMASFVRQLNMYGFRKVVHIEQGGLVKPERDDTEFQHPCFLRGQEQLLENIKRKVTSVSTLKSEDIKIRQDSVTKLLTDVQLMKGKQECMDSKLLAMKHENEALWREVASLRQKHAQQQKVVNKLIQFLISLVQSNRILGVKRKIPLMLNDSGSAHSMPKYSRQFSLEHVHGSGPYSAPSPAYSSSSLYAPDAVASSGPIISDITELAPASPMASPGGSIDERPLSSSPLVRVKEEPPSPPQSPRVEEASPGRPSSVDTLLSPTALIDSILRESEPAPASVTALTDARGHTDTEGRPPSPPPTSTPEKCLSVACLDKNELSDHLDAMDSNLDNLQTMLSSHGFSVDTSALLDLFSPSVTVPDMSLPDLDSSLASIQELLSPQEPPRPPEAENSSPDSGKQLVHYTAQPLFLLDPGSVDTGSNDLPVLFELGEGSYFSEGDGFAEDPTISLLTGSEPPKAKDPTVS
# In short: as §1
# SPIC = molecular target: T8, SPIC (Homo sapiens, UniProt Q8N5J4 1-248); settings: protein: recombinant; tags: N-terminal GST; dsDNA, one strand shown
# T8 sequence: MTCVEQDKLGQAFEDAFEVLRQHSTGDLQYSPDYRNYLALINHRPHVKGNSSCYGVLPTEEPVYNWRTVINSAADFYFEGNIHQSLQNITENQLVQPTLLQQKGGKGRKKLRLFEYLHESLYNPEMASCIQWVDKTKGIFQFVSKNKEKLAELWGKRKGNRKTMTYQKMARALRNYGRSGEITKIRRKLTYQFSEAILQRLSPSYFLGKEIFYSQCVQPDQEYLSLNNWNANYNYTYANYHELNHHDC
# In short: as §1
# ELF4 = ELF4 (Homo sapiens, UniProt Q99607 1-663); settings: protein: recombinant; tags: N-terminal GST; dsDNA, one strand shown
# Sequence of ELF4 (Q99607 whole entry): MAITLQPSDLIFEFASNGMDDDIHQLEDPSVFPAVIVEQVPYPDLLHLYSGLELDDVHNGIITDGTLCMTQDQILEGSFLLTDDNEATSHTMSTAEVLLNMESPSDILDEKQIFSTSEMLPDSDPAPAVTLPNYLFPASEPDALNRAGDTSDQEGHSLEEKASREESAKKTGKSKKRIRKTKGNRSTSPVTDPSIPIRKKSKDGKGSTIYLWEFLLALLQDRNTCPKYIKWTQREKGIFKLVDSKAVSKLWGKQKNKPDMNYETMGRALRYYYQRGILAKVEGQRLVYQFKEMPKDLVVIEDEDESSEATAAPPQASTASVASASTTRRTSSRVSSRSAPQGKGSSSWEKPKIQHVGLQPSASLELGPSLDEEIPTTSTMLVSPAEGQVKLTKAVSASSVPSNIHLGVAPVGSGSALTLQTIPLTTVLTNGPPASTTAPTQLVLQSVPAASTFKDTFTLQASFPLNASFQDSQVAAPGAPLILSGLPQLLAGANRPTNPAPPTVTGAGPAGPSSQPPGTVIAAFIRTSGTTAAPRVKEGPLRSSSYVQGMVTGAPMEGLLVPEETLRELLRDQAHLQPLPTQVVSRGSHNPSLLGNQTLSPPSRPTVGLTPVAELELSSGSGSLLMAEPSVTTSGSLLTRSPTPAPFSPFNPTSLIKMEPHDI
# In short: as §1
# ELK4 = molecular target: T9, ELK4 (Homo sapiens, UniProt P28324-2 1-405); settings: protein: recombinant; tags: N-terminal GST; dsDNA, one strand shown
# T9 sequence: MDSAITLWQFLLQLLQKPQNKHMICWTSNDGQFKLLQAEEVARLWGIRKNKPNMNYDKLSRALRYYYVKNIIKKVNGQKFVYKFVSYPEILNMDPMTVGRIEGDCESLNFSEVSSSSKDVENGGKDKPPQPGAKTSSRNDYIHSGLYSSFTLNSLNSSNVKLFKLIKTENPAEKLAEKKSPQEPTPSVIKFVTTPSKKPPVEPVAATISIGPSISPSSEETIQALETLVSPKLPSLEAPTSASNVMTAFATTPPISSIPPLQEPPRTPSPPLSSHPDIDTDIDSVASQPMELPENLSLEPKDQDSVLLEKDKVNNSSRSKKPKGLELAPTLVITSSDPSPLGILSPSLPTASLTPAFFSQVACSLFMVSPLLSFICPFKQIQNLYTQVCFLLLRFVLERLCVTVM
# In short: as §1
# ETV2 = molecular target: T10, ETV2 (Homo sapiens, UniProt O00321 1-342); settings: protein: recombinant; tags: N-terminal GST; dsDNA, one strand shown
# T10 sequence: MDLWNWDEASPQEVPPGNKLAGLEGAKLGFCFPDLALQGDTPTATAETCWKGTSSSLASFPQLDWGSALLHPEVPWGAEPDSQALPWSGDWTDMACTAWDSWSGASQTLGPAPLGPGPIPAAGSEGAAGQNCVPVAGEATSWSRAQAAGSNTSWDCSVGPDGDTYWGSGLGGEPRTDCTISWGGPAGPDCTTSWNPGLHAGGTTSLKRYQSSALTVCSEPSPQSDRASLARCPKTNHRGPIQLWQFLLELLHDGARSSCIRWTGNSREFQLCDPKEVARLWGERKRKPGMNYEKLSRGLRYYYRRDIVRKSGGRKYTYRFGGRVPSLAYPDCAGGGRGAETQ
# In short: as §1
# ELF3 = molecular target: T11, ELF3 (Homo sapiens, UniProt P78545 1-371); settings: protein: recombinant; tags: N-terminal GST; dsDNA, one strand shown
# T11 sequence: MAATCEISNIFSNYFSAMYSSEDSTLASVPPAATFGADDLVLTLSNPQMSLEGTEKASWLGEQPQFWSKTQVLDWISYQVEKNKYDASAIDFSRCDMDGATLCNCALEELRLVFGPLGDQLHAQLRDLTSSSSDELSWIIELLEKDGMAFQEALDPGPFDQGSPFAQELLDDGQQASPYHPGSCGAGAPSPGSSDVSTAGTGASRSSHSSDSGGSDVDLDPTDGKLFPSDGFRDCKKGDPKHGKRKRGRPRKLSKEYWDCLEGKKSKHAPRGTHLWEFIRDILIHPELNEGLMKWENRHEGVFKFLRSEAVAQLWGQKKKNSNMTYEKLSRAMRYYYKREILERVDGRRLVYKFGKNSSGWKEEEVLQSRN
# In short: as §1
# CRX = CRX (Homo sapiens, UniProt O43186 1-299); settings: protein: recombinant; tags: N-terminal GST; dsDNA, one strand shown
# Sequence of CRX (O43186 whole entry): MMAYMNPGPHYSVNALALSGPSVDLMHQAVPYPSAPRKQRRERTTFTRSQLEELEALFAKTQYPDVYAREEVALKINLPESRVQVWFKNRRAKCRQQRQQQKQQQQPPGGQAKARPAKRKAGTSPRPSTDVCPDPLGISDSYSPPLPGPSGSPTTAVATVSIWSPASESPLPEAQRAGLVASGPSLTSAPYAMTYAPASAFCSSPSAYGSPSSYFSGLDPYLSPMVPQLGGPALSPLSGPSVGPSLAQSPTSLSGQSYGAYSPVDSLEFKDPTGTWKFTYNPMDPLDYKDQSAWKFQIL
# In short: as §1
# ETV1 = ETV1 (Homo sapiens, UniProt P50549 1-477); settings: protein: recombinant; tags: N-terminal GST; dsDNA, one strand shown
# Sequence of ETV1 (P50549 whole entry): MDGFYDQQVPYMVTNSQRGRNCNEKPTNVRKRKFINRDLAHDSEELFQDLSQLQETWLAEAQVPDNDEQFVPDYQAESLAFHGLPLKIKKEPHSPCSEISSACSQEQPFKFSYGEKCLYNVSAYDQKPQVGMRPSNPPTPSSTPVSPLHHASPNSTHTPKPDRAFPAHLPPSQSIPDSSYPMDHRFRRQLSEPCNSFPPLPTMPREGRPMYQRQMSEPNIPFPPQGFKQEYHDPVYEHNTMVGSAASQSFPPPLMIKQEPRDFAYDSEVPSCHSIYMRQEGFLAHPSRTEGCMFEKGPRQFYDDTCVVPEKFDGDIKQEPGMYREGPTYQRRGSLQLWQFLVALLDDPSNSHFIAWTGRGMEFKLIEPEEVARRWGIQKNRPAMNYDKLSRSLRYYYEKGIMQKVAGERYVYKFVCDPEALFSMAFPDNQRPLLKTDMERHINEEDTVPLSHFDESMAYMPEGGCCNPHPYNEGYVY
# In short: as §1
sequence,measurement,setting,value
ATTGCG,binding signal,FLI1,"1.33 fold enrichment (6-mer frequency, TF over GST control)"
same,binding signal,ELK1,"1.06 fold enrichment (6-mer frequency, TF over GST control)"
same,binding signal,GABPA,"1.3 fold enrichment (6-mer frequency, TF over GST control)"
same,binding signal,ERG,"1.16 fold enrichment (6-mer frequency, TF over GST control)"
same,binding signal,ELF1,"1.27 fold enrichment (6-mer frequency, TF over GST control)"
same,binding signal,EHF,"1.28 fold enrichment (6-mer frequency, TF over GST control)"
same,binding signal,SPI1,"1.44 fold enrichment (6-mer frequency, TF over GST control)"
same,binding signal,SPIB,"1.1 fold enrichment (6-mer frequency, TF over GST control)"
same,binding signal,ELK3,"1.27 fold enrichment (6-mer frequency, TF over GST control)"
same,binding signal,FEV,"1.17 fold enrichment (6-mer frequency, TF over GST control)"
same,binding signal,ETV5,"1.24 fold enrichment (6-mer frequency, TF over GST control)"
same,binding signal,HSF1,"1.07 fold enrichment (6-mer frequency, TF over GST control)"
same,binding signal,SPIC,"1.29 fold enrichment (6-mer frequency, TF over GST control)"
same,binding signal,ELF4,"1.25 fold enrichment (6-mer frequency, TF over GST control)"
same,binding signal,ELK4,"1.14 fold enrichment (6-mer frequency, TF over GST control)"
same,binding signal,ETV2,"1.59 fold enrichment (6-mer frequency, TF over GST control)"
same,binding signal,ELF3,"1.29 fold enrichment (6-mer frequency, TF over GST control)"
same,binding signal,CRX,"1.12 fold enrichment (6-mer frequency, TF over GST control)"
same,binding signal,ETV1,"1.29 fold enrichment (6-mer frequency, TF over GST control)"
